Data published in PubChem BioAssay AID1347426 (Functional Genomics Laboratory (NCATS/FGL), 2020).
The campaign covered roughly 31,000 sequences. About 1,400 (4.5%) were called active. Shown is part of a subset that was picked to be rich in actives. Values without a mark were called inactive.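 How the source made its calls: active means median seed-adjusted z-score above 1 or below -1; inactive means the rest.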

Experiment: Novel Modifiers of Survival Motor Neuron (SMN) Protein: Gene Identification via Genome-wide siRNA Screen;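 further: luminescence tracks full-length SMN protein made from the SMN2 reporter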
Details: HEK293T SMN2-luciferase reporter, siRNA knockdown, 72 h; actives lie on both sides
Outline: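 Each of three siRNAs per gene is reverse-transfected (1 pmol) into reporter HEK293T cells whose luciferase output tracks SMN protein level. After 72 h culture, ONE-Glo luminescence is control-normalized, log10-transformed and MAD-standardized; Common Seed Analysis deprioritizes seed-driven hits.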

Sequence	median seed-adjusted z-score
GAAAAGGGAUAACUACGAATT against HIVEP3	0.516
GCAGAAUUACAAGACAAGATT against VWA5A	0
CCAGCUCUUCUCUACCACATT against PAQR7	-0.0406
CCAUCGGCAUCACCUUCUATT against SLC35C2	-0.483
CUAACGUAGAGGAAGCAUUTT against RAB11B	-0.857
GCAAGACAAGUGAAGUCAATT against CNBP	-1.14 (active)
CCAGGUUUAUGUAGAAGUUTT against NMI	0.982
GUUCAUCCCUUAUUCGACATT against ZNF215	0.485
GGACACGGGUGUCAUCCUATT against UBASH3A	-1.1 (active)
GAUGACUACUUAGCUCUAATT against FLJ90650	0.427
AGCACGAGCUAGUCCCUGATT against POLR2E	-1.25 (active)
GCCUGGAAUUCUACCGCUATT against SLC29A1	0.117
GCCGUUUGACCAUACAUUATT against SNTB1	0.488
GCAUCAGCUCACAACAAAATT against SF3B4	-2.56 (active)
CGAAUUUCCUAGUAAACCATT against TFAP2C	1.28 (active)
CCUCAAUACUCCGCAAAUATT against NMNAT2	-1.58 (active)
GGAGUGCACGAGACAUUCATT against FAH	-0.0836
UCUCCUUCUUCGGAACGAATT against SCAMP5	-0.303
CCAACAUCUGGAACGAAUATT against KCNT2	0.449
GAACUUUGUUACUAUCGAATT against PCDH9	0.165
CGUAAAACCCAUCAAGUUUTT against B3GALNT1	0.128
GCUCAUACCUCGGAUGUCATT against GPR31	-0.0381
GCUUCUACCCGGACGAAGATT against MYCN	0.00242

Sequence	median seed-adjusted z-score
GCAAGCUGCUGAUCGAGUUTT against KAT5	0.32
GAGGCGCACUUCAAGCAUATT against CENTA1	-0.555
GGCUAACUCGAUUUAAGCATT against TIGD2	-0.13
GGUUUGUCCCUUCGCUAUATT against LRRTM3	-0.0808
GGCUACAAUUUAAGACGAUTT against TNR	0.498
GCUCAACAGUCCCUAGUUATT against RSC1A1	0.438
GCCUCAUCGUUCUGCAGAATT against ZNF628	-0.121
GCAAAGGCCUUGUACGUCATT against USP10	0.182
GGAAGAAGGUAUUCCGUAUTT against CHD5	-0.195
GCAAGUUAGUGGAUUAAAATT against FOXP1	-0.198
GGAUCGUAGUGAAACCGAUTT against DDX17	0.231
AGACCGUAAUUAUCGUCCUTT against EDG1	-0.316
GCUAAUCAUUGAGUAUGCATT against KLHL10	0.0708
GCAAGUAUUUUGACAAGGUTT against KIF7	0.0274
GCACCUAUGAGGAAAAUGATT against LAMB2	1.12 (active)
GAGUAAGUGAAAUAGAACATT against ZBTB26	0
GAAUUUUGUGGUUACACUATT against POLR1D	-0.0409
AGGCCGUGCUCUUCACCUATT against FAAH	0.373
GGUCAUUAAUUUACAUGAATT against STK17A	0
CCUUUAACCAGUCUGCACATT against ZNF85	-1.01 (active)
GACCAGAUGUGGAUGUAAATT against MIB1	0
CCGUCACAGUAGAGACUAUTT against LRRC4C	-0.122
CCACUUACCCUCAAAGAAATT against SLC4A5	1.3 (active)

Sequence	median seed-adjusted z-score
GGAGAGAGGUCCAGUCUGATT against BIRC7	-1.44 (active)
CGAUCAUUACCUCUCCAGATT against ARHGEF4	0.332
AGGUCUGGACGACAACUAUTT against MST1	-1.47 (active)
CCACUUUAAUAAACGUGCUTT against TIMM10	0.0738
CCAAUCUGGUGACGAUUUATT against SP110	-0.788
CCGACACGCUCUACAAUAATT against BRUNOL6	-0.542
GAUUCUUUUGAAAAAGUGATT against ZNF675	-0.343
GAAAGACGAGCUUUACCUATT against GSK3A	0.248
GCACUGAUGUAAAUUACUUTT against RAB6C	-1.08 (active)
GGAUAUUACAGCUAUUUGATT against USP10	0.182
CCACAUCUCAAGUCCACUUTT against PPP1R1A	-0.529
CAACUUGCCUUGUUAACCATT against ZDHHC2	0.133
CUCUUUCAAGUAUGAGACATT against INHA	0.231
CCGCGCAGUUCAUCUCAAATT against SNX15	-0.152
GCAAGAUCUCUAUUGGUAUTT against ABCC4	-1.66 (active)
UCCAGACUCUGGUCACCAATT against CREB3L1	0.708
GGAGCAUACAGAACGGACATT against SIPA1L3	0
GGACAAGGCUAACAUCCCATT against HMGA1	0.557
GGCCUACGUUUGAAAGACATT against ZNF792	0
GCUGCUACUUUGAAGUCCATT against FGG	-0.043
CCUCAACUCUAAAUACUCATT against ZNF716	0
CACUAAACGAGGAUUCCUATT against YWHAH	-0.125
CACCAGACAUCAAAAUCAATT against ATF7	0.903
